Measurements taken from PubChem BioAssay (NCATS).
Values joined by “and” are separate entries in the source; they are usually repeats but may differ in a detail not shown here. Identical values can stand only once. Inconclusive results are not listed. Active and inactive are the calls of the source. Unless noted, calls follow the shape of the dose curve; as a rule, active = well fitted curve in the direction sought with a large enough effect; inconclusive = small, poorly fitted or top-dose-only effect, or another doubt; inactive = no such curve, though single readings can be large; an effect the other way counts as inactive or inconclusive.

Assays:
[1] = Cell Viability - Jurkat (AID 426;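 active = dose-dependent loss of cell ATP signal giving a full or clear fitted curve, ranked by lower potency value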;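 also: potency is read from the fitted curve at half-maximal effect; cells exposed to compound for 40 hours at 37 °C before ATP read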); details: qHTS
Outline: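 Cells of the human T-cell leukemia line Jurkat (E6-1) are seeded at 5000 per well, treated with compound across a concentration range for 40 hours at 37 °C, then lysed with CellTiter-Glo; luminescence reports ATP.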

[2] = Cell Viability - LYMP2-015 (AID 971); details: LYMP2-015 lymphoblastoid cell viability; series mostly up to 92.2 µM; also: nearly all actives have a fitted effect of over 55% in size; also: potency is read from the fitted curve at half-maximal effect
Outline: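 Cells are seeded at 2500 per well and incubated 5 hr at 37 C. Compounds are added across a concentration series for 24 hr at 37 C. CellTiter-Glo is added, and luminescence is read after 30 min at room temperature.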

[3] = Cell Viability - LYMP2-002 (AID 977); details: LYMP2-002 lymphoblastoid cell viability, qHTS; series mostly up to 92.2 µM;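 also: compound exposure lasted 24 h at 37 °C; plate controls were DMSO only for no effect and 92 µM tetraoctylammonium bromide for full effect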
Outline: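 Human lymphoblastoid cells, 2500/well, complete medium; 5 h 37 C settle; compound 24 h 37 C; CellTiter-Glo, 30 min RT; luminescence. Decrease in ATP = cytotoxicity; AC50 via Hill equation.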

[4] = target: Glucocorticoid receptor (Homo sapiens) (UniProt P04150); experiment: qHTS assay for small molecule antagonists of glucocorticoid receptor signaling (AID 588533; active = well fitted inhibition curve with a large enough effect in the signal ratio, with a control signal flat, not every such curve was filed as active; the % refers to the signal ratio; also: % is scaled to controls: 0 for no effect and ±100 for the full control effect); details: HeLa MMTV-bla, GRE beta-lactamase ratio, antagonist mode, 18 h; series mostly up to 76.8 µM
Outline: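 Antagonist-mode qHTS: compound titrations added to GRE-bla HeLa cells, then dexamethasone 2 nM final; 18 h, 37 C. CCF4 FRET fluorescence normalized to dexamethasone and DMSO; IC50 from Hill fit.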

[5] = target: Peroxisome proliferator-activated receptor delta (Homo sapiens) (UniProt Q03181); experiment: qHTS assay for small molecule agonists of peroxisome proliferator-activated receptor delta signaling (AID 588534; calls by dose curve;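 also: 0% = DMSO basal wells and 100% = positive control agonist at 10 µM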); details: HEK293T PPARdelta-UAS-bla, beta-lactamase ratio, 18 h; series mostly up to 76.7 µM
Outline: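 Agonist-mode qHTS; reporter cells, 5 hrs 37 C pre-incubation; compound titration, 18 hrs 37 C; CCF4 dye, 2 hrs RT; fluorescence read. EC50/efficacy via Hill fit.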

[6] = qHTS assay for small molecule antagonists of peroxisome proliferator-activated receptor delta signaling (AID 588535; active = well fitted inhibition curve with a large enough effect in the signal ratio, with a control signal flat, not every such curve was filed as active; the % refers to the signal ratio;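 as to max response: cells co-treated with a PPAR-delta agonist as stimulator during compound exposure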); details: HEK293T PPARd-UAS-bla, beta-lactamase FRET ratio, 18 h; 460 nm channel
Outline: (§1)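 Fluorescence from CCF4-loaded GeneBLAzer PPAR-delta-UAS-bla HEK293T cells (2 hrs RT loading) quantified reporter inhibition after an 18 hr, 37 C compound exposure across a titration.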

[7] = target: Peroxisome proliferator-activated receptor delta (Homo sapiens) (UniProt Q03181); experiment: as above; details: HEK293T PPARd-UAS-bla, beta-lactamase FRET ratio, 18 h; series mostly up to 76.7 µM
Outline: as §1

[8] = qHTS assay for small molecule agonists of the antioxidant response element (ARE) signaling pathway (AID 651741; active = well fitted activation curve with a large enough effect in the signal ratio; the % refers to the signal ratio; also: potency is read from the fitted curve at half-maximal effect; as to activation: % of control where 0% means no effect); details: HepG2 ARE-bla reporter, beta-lactamase FRET ratio, 16 h; series mostly up to 96 µM
Outline: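 Stably integrated ARE-beta-lactamase reporter HepG2 cells; 16 h compound incubation, 37 C; LiveBLAzer FRET substrate 2 h at room temperature; fluorescence intensity.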

[9] = qHTS assay for small molecule activators of the p53 signaling pathway (AID 651743; active = well fitted activation curve with a large enough effect in the signal ratio, not every such curve was filed as active; the % refers to the signal ratio; also: % of control where 0% means no effect); details: HCT-116 p53RE-bla, beta-lactamase FRET ratio, 16 h; activation: stronger effect = higher value
Outline: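 Following 16 hours of compound exposure at 37 C, HCT-116 cells bearing the p53RE-bla reporter were loaded with LiveBLAzer B/G FRET substrate for 2 hours at room temperature and fluorescence intensity was recorded.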

[10] = qHTS assay for environmental chemicals that activate the Aryl hydrocarbon Receptor (AhR) signaling pathway (AID 651777); details: 1A2-DRE human hepatoma cells, luciferase, 24 h; activation: stronger effect = higher value; also: % of control where 0% means no effect; nearly all actives have a fitted effect of over 15% in size
Outline: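 Following a 24 hr incubation with test chemicals at 37 C and 5% CO2, 1A2-DRE human hepatoma cells received One-Glo reagent; after 30 min at room temperature, luciferase output reflected CYP1A2 induction via AhR.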

[11] = target: Nuclear receptor ROR-gamma (Homo sapiens) (UniProt P51449); experiment: qHTS assay for small molecule antagonists of the retinoid-related orphan receptor gamma (ROR-gamma) signaling pathway (AID 651802); details: ROR-gamma antagonist cell reporter assay; series mostly up to 92.2 µM; also: nearly all actives have a fitted effect of over 60% in size; also: potency is read from the fitted curve at half-maximal effect
Outline: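 Steps: cells dispensed; compound or DMSO transferred by pin tool; doxycycline added to induce the ROR response element-driven luciferase; plates held 16hr at 37C; ONE-Glo added and luminescence measured.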

[12] = Cell Viability - NIH 3T3 (AID 541); details: NIH 3T3 cell viability, qHTS; activity change, negative = cytotoxicity: at 92.2 µM (top of the series);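 also: plate controls were DMSO alone for no effect and tamoxifen positive control for full effect; nearly all actives have a fitted effect of over 25% in size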
Outline: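 Cells seeded at 1000/well, rested 5 hr at 37 °C, then dosed and incubated 40 hr at 37 °C. CellTiter-Glo added, 20 min room temperature, luminescence read. AC50 by Hill fit.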

[13] = Cell Viability - LYMP1-003 - Assay at 40 hr (AID 964); details: LYMP1-003 lymphoblastoid viability; series mostly up to 92.2 µM; also: % is scaled to controls: 0 for no effect and ±100 for the full control effect; nearly all actives have a fitted effect of over 60% in size
Outline: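 Luminescent ATP signal (CellTiter-Glo) served as the viability read-out after 40 hr compound treatment of human lymphoblastoid LYMP1-003 cells at 37 C. Decreases in ATP were fitted with the Hill equation to give AC50.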

[14] = target: Estrogen receptor (Homo sapiens) (UniProt P03372); experiment: qHTS assay for small molecule antagonists of estrogen receptor alpha signaling (AID 588513; active = well fitted curve in the direction sought with a large enough effect in the signal ratio, with a control signal flat, not every such curve was filed as active; the % refers to the signal ratio; also: % is scaled to controls: 0 for no effect and ±100 for the full control effect); details: ER-alpha-UAS-bla HEK293, beta-lactamase ratio, antagonist mode; series mostly up to 76.9 µM
Outline: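 Beta-lactamase reporter, antagonist mode, HEK 293 GripTite cells; 0.5nM E2 stimulus, 18 h, 37 C; CCF4 dye 2 h RT; fluorescence. IC50 and efficacy from Hill fits, normalized to E2 and DMSO.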

[15] = target: Estrogen receptor (Homo sapiens) (UniProt P03372); experiment: qHTS assay for small molecule agonists of estrogen receptor alpha signaling (AID 588514; calls by dose curve;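 also: 0% = vehicle only and 100% = reference agonist; nearly all actives have a fitted effect of over 70% in size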); details: ER-alpha-UAS-bla HEK293, beta-lactamase ratio, 18 h; series mostly up to 76.8 µM
Outline: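 Efficacy is expressed against 20 nM 17-beta-estradiol (100%) and DMSO basal (0%); EC50 from Hill equation. Assay: beta-lactamase reporter in ER-alpha-UAS-bla HEK 293 cells, 18 h compound incubation, CCF4 detection.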

[16] = target: Glucocorticoid receptor (Homo sapiens) (UniProt P04150); experiment: qHTS assay for small molecule agonists of glucocorticoid receptor signaling (AID 588532; active = well fitted curve in the direction sought with a large enough effect in the signal ratio, with a control signal flat; the % refers to the signal ratio;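 also: 100% = dexamethasone at 0.1 µM and 0% = DMSO only wells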); details: HeLa MMTV-bla, beta-lactamase ratio, agonist, 18 h; stronger effect = higher value; percent of dexamethasone control, DMSO zero
Outline: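 MMTV-bla HeLa beta-lactamase reporter cells in 1% charcoal/dextran FBS medium, compounds up to 92 uM for 18 h at 37 C, CCF4 readout; normalized to 0.1 uM dexamethasone (100%), EC50 and efficacy from Hill fits.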

[17] = target: Peroxisome proliferator-activated receptor gamma (Homo sapiens) (UniProt P37231); experiment: qHTS assay for small molecule antagonists of peroxisome proliferator-activated receptor gamma signaling (AID 588537; active = well fitted inhibition curve with a large enough effect in the signal ratio, with a control signal flat, not every such curve was filed as active; the % refers to the signal ratio;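 also: reporter cells co-stimulated with 50 nM rosiglitazone agonist during compound treatment; % of control where 0% means no effect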); details: HEK293 PPARg-UAS-bla, beta-lactamase ratio, antagonist mode; series mostly up to 76.8 µM
Outline: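 Fluorescence at 460 and 530 nm (405 nm excitation) reported beta-lactamase cleavage of CCF4 after 2 h room-temperature loading. HEK293 reporter cells in 1% charcoal/dextran-treated FBS had received compound and rosiglitazone for 16 h.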

[18] = target: Vitamin D3 receptor (Homo sapiens) (UniProt P11473); experiment: qHTS assay for small molecule antagonists of vitamin D receptor signaling (AID 588541; calls by dose curve;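 also: receptor activated by calcitriol during compound treatment; % is scaled to controls: 0 for no effect and ±100 for the full control effect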); details: HEK293T VDR-UAS-bla, beta-lactamase ratio, antagonist mode; series mostly up to 76.7 µM
Outline: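 VDR-UAS-bla HEK293T cells in 2% charcoal-stripped FBS were stimulated with 1-alpha,25-dihydroxyvitamin D3 (3 nM final) plus compound for 16 h at 37 C. The beta-lactamase CCF4 readout was normalized to 50 nM agonist and DMSO, and Hill fits gave IC50.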

[19] = qHTS assay for small molecule antagonists of the retinoid-related orphan receptor gamma (ROR-gamma) signaling pathway - cell viability counter screen (AID 720652; active = well fitted curve in the direction sought with a large enough effect in the repeat runs; an effect the other way counts as inactive or inconclusive;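 also: CHO reporter cells with doxycycline-induced ROR-gamma expression; compound exposure lasted 16 hr before ATP read; % is scaled to controls: 0 for no effect and ±100 for the full control effect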); details: RORgamma reporter cell line viability counter screen; series mostly up to 92.2 µM
Outline: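 Steps: seed CHO cells bearing TET-inducible ROR and ROR response element-luciferase; rest 5 hr at 37 C; add compound, then doxycycline; incubate 16 hr; add CellTiter-Glo and read luminescence as ATP-based viability.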

[20] = target: Bile acid receptor (Homo sapiens) (UniProt Q96RI1); experiment: qHTS assay for small molecule agonists of farnesoid X receptor signaling (AID 588527; calls by dose curve;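 also: 0% = vehicle basal and 100% = reference agonist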); details: HEK293T FXR-UAS-bla, beta-lactamase ratio, 16 h; stronger effect = higher value
Outline: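 Agonist-mode beta-lactamase reporter in GeneBLAzer FXR-UAS-bla HEK293T cells, titration up to 92 uM, 16 h exposure at 37 C, CCF4 fluorescence. Response scaled to DMSO (0%) and 100 uM chenodeoxycholic acid (100%), then Hill-fitted for EC50 and efficacy.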

Vitamin D3 receptor (Homo sapiens), sequence (P11473 whole entry, looked up): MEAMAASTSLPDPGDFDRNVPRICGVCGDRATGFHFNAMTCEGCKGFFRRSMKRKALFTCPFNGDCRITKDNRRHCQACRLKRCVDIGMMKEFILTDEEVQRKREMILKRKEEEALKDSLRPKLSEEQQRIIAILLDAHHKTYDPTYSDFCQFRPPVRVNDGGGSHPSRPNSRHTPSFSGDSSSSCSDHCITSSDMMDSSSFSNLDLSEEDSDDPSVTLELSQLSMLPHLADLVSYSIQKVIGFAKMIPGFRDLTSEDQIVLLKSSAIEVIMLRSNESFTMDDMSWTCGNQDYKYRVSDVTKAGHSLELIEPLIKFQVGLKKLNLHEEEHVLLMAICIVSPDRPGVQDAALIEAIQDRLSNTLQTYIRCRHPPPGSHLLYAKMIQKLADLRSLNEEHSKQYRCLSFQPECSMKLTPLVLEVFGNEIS
Peroxisome proliferator-activated receptor gamma (Homo sapiens), sequence (P37231 whole entry, looked up): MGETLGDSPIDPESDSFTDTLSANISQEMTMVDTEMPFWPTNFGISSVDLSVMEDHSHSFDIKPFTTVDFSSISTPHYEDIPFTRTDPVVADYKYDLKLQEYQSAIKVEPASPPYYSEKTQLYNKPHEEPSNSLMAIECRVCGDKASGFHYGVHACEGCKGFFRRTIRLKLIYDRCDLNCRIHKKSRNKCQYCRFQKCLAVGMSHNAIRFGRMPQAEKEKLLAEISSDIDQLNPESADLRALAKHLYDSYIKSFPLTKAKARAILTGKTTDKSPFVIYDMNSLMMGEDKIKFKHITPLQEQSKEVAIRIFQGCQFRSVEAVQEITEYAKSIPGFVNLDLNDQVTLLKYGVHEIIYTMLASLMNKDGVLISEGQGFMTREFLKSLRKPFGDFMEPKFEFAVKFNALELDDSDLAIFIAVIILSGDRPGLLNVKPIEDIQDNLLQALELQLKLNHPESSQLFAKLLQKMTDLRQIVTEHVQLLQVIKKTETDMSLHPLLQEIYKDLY
Estrogen receptor (Homo sapiens), sequence (P03372 whole entry, looked up): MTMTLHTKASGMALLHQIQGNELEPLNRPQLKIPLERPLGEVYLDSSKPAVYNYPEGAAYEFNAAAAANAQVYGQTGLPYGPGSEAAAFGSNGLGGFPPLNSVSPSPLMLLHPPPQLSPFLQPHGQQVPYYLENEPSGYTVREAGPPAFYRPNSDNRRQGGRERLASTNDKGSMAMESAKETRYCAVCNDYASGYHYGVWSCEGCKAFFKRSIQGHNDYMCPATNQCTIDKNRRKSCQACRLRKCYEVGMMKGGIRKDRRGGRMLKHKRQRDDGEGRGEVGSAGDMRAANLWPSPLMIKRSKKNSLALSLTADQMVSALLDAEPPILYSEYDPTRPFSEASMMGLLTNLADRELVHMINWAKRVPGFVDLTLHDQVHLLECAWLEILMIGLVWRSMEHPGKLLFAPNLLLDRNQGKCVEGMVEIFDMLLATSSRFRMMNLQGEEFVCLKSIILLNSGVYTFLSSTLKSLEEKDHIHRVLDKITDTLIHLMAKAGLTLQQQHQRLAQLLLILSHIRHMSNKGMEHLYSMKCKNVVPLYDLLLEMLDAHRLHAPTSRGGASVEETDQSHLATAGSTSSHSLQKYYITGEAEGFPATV
Peroxisome proliferator-activated receptor delta (Homo sapiens), sequence (Q03181 whole entry, looked up): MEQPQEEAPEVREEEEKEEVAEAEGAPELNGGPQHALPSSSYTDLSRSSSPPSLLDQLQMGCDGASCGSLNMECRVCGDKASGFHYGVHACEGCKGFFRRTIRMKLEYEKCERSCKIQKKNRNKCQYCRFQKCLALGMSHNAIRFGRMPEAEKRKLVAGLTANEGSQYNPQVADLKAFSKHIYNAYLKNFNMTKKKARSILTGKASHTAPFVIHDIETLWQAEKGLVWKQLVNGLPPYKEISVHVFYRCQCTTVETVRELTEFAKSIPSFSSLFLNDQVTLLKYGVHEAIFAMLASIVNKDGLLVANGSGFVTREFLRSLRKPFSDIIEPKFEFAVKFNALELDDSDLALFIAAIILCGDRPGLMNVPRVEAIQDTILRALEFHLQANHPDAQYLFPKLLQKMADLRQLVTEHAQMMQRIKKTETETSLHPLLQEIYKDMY
Glucocorticoid receptor (Homo sapiens), sequence (P04150 whole entry, looked up): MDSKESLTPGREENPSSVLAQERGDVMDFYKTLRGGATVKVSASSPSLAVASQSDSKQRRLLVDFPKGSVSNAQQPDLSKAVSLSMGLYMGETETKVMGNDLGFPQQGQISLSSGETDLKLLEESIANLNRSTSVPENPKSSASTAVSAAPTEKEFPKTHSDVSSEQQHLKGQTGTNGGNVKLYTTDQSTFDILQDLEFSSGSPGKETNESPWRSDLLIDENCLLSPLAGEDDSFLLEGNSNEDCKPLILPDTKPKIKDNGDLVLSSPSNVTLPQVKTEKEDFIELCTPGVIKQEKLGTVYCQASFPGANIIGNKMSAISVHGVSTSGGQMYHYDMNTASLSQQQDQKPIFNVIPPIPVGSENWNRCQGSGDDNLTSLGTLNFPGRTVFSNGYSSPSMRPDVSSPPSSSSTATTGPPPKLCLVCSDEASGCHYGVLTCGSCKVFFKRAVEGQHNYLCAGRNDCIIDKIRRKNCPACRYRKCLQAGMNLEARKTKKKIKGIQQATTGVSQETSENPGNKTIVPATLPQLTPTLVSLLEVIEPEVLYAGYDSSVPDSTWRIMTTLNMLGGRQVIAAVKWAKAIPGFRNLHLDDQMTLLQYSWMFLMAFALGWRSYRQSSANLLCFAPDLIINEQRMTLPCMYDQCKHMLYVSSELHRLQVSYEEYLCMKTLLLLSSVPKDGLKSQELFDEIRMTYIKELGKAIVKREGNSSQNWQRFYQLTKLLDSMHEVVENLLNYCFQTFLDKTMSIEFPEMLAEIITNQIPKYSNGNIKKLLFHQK
Bile acid receptor (Homo sapiens), sequence (Q96RI1 whole entry, looked up): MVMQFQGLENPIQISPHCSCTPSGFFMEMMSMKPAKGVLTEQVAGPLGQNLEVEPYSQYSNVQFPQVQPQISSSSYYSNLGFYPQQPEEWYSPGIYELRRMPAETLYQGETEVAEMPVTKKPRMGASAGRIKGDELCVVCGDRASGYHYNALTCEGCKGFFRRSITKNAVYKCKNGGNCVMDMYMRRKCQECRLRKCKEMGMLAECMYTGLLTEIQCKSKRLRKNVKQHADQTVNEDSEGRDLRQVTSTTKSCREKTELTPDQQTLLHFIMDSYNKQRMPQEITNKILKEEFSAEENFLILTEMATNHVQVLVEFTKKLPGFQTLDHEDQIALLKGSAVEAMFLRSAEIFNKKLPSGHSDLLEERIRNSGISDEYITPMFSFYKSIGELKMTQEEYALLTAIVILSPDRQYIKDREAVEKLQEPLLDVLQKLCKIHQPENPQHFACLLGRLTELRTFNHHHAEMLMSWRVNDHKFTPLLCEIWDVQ
Nuclear receptor ROR-gamma (Homo sapiens), sequence (P51449 whole entry, looked up): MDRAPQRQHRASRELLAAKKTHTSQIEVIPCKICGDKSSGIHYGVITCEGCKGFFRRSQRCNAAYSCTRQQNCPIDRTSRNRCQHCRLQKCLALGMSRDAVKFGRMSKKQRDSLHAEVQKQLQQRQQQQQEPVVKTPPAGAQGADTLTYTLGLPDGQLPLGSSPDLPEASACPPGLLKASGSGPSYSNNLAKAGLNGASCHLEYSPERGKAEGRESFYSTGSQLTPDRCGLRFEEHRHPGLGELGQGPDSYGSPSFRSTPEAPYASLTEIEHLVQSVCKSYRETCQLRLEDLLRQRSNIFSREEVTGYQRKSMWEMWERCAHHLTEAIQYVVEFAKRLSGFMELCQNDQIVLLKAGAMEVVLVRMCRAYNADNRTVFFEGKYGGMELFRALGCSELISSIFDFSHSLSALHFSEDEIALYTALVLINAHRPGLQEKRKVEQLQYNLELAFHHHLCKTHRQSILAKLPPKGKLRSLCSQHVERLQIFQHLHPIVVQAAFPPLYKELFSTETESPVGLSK

BrCCc1ccccc1
-20.6%: max response [6]
inactive: Potency [1] > 92 µM | Potency [2] | Potency [3] | outcome [4] | outcome [5] | outcome [7] | Potency [8] | activation [9] -5.87% | activation [10] -0.177% | Potency [11]

Cc1ccc([N+](=O)[O-])cc1
22.5%: max response [6]
inactive: Potency [1] > 92 µM | Potency [12] | Potency [13] | Potency [2] | Potency [3] | Potency [14] | Potency [15] | activation [16] -2.83% | outcome [4] | outcome [5] | outcome [7] | Potency [17] | outcome [18] | activation [9] -4.73% | activation [10] -0.408% | Potency [11] | Potency [19]

CCOC(=O)CBr
-11.7%: max response [6]
inactive: Potency [1] > 92 µM | Potency [12] | Potency [13] | Potency [2] | Potency [3] | activation [20] 0.321% | outcome [4] | outcome [5] | outcome [18] | Potency [8] | activation [10] -0.43% | Potency [11] | Potency [19]

CCOC(=O)C1OC1(C)c1ccccc1 (configuration not stated)
inactive: Potency [1] > 92 µM | Potency [2] | activation [16] -3.51% | outcome [4] | Potency [17] | activation [9] -3.07% | activation [10] -0.466% | Potency [19]

C/C=C/C=O
inactive: Potency [1] > 92 µM | Potency [12] | Potency [13] | activation [16] 3.01% | Potency [17] | outcome [18] | Potency [11] | Potency [19]

N#C/C=C/C#N
active: Potency [1] 20.8 µM | activity change, negative = cytotoxicity [12] -156% | Potency [2] 50.1 µM | Potency [8] 37.6 µM | Potency [11] 23.7 µM
inactive: Potency [13] | Potency [14] | outcome [4] | outcome [5] | Potency [19]

Brc1cccc(-c2ccccc2)c1
inactive: Potency [1] > 92 µM | Potency [12] | Potency [13] | Potency [2] | Potency [3] | Potency [14] | Potency [15] | activation [20] -2.22% | activation [16] -4.94% | outcome [4] | activation [10] -0.116% | Potency [11] | Potency [19]

Cc1ccc(OP(=O)(Oc2ccc(C)cc2)Oc2ccc(C)cc2)cc1
inactive: Potency [12] | Potency [13] | Potency [2] | Potency [3] | activation [16] -0.0057% and -10.3% | outcome [4] | outcome [5] | outcome [7] | Potency [17] | activation [9] 0.798% and -5.64% | activation [10] 5.07% and 5.6%
2.39% and -12%: max response [6]

CCCCNC(=O)n1c(NC(=O)OC)nc2ccccc21
active: Potency [1] 3.28 µM
inactive: Potency [2] | Potency [3] | Potency [14] | Potency [15] | activation [20] -3.82% and -0.311% | activation [16] -10.9% | outcome [18] | Potency [8] | activation [10] 8.93% and 9.96% | Potency [11] | Potency [19]

Cc1cccc(N)c1C
inactive: Potency [1] > 92 µM | Potency [12] | Potency [3] | Potency [14] | activation [20] -3.96% | outcome [4] | outcome [5] | outcome [18] | Potency [8] | activation [9] 12.1% | Potency [11] | Potency [19]

ClC(Cl)(Cl)C(Cl)(Cl)Cl
inactive: Potency [12] | Potency [2] | Potency [14] | Potency [15] | activation [16] 5.68% | outcome [4] | Potency [17] | activation [9] -2.98% | activation [10] 0.18% | Potency [11]

N#CC(Br)Br
active: Potency [8] 42.2 µM
inactive: Potency [13] | Potency [14] | Potency [15] | activation [20] -0.424% | activation [16] -5.99% | outcome [7] | Potency [17] | activation [10] 1.38% | Potency [11]
-6.9%: max response [6]

Cl/C=C/Cl
inactive: Potency [12] | Potency [13] | Potency [3] | Potency [14] | Potency [15] | activation [16] -4.99% | outcome [4] | outcome [5] | outcome [18] | Potency [8] | activation [10] 0.896% | Potency [19]
-19.1%: max response [6]

Clc1cccc(Cl)c1Cl
-24.3%: max response [6]
inactive: Potency [13] | Potency [2] | Potency [3] | activation [16] -0.532% | outcome [4] | outcome [7] | Potency [17] | outcome [18] | Potency [8] | activation [10] -1.51% and 0.659% | Potency [11] | Potency [19]

Cc1cc(-c2cc(C)c(N)c(C)c2)cc(C)c1N
7.84%: max response [6]
inactive: Potency [1] > 92 µM | Potency [12] | Potency [3] | Potency [14] | Potency [15] | activation [16] -0.885% | outcome [5] | outcome [7] | outcome [18] | activation [9] -3.17% | Potency [11] | Potency [19]

O=[N+]([O-])c1ccccc1CCl
active: Potency [11] 42.2 µM
inactive: Potency [13] | Potency [3] | Potency [14] | Potency [15] | activation [20] -1.64% | activation [16] 1.82% | outcome [4] | outcome [5] | outcome [7] | Potency [17] | activation [9] -1.05% | activation [10] -0.0678%
-16.6%: max response [6]
